Results filed as inconclusive are left out. The source made the active and inactive calls. Calls follow the shape of the dose curve; as a rule, active = well fitted inhibition curve with a large enough effect; inconclusive = small, poorly fitted or top-dose-only effect; inactive = flat fitted curve, though single readings scatter.
What was measured:
PC26 = experiment: qHTS profiling for inhibitors of Plasmodium falciparum proliferation (AID 504749);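 also: 0% = DMSO vehicle and full inhibition = artemisinin control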; conditions: P. falciparum in erythrocytes, SYBR Green DNA, 72 h; series mostly up to 28.7 µM
Summary of the method: (§1)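 Infected RBCs, 0.3% parasitemia/2.5% Hct final; cpd 72 h, 37 C, 5% CO2; lysis buffer with saponin/triton/SYBR Green I, o/n RT dark; FI 485/535; norm. to artemisinin (0.29 uM) and DMSO.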

PC49 = experiment: as above; conditions: P. falciparum in erythrocytes, SYBR Green DNA, 72 h; series mostly up to 28.7 µM
Summary of the method: as §1

SC27B = experiment: as above; conditions: P. falciparum in erythrocytes, SYBR Green DNA, 72 h; series mostly up to 28.7 µM
Summary of the method: as §1

TAB109 = experiment: as above; conditions: P. falciparum in erythrocytes, SYBR Green DNA, 72 h; series mostly up to 28.7 µM
Summary of the method: as §1

TAB113 = experiment: as above; conditions: P. falciparum in erythrocytes, SYBR Green DNA, 72 h; series mostly up to 28.7 µM
Summary of the method: as §1

TAB165 = experiment: as above; conditions: P. falciparum in erythrocytes, SYBR Green DNA, 72 h; series mostly up to 28.7 µM
Summary of the method: as §1

W2 = experiment: as above; conditions: P. falciparum in erythrocytes, SYBR Green DNA, 72 h; series mostly up to 28.7 µM
Summary of the method: as §1

CRL-7250 = normal cell line; experiment: Cytotoxic Profiling of Annotated Libraries Using Quantitative High-Throughput Screening (AID 1296008); conditions: Five cell lines viability, CellTiter-Glo ATP luminescence, 48-72 h; active compounds read low; as to max response: % is scaled to controls: 0 for no effect and ±100 for the full control effect
Summary of the method: (§2)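 Cytotoxicity was measured as CellTiter-Glo ATP luminescence, read after 10 min at room temperature. Compound treatment of the cells lasted 48 or 72 hr at 37 degrees Celsius in a qHTS format.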

HEK293 = experiment: as above; conditions: Five cell lines viability, CellTiter-Glo ATP luminescence, 48-72 h; active compounds read low
Summary of the method: as §2

HaCat = experiment: as above; conditions: Five cell lines viability, CellTiter-Glo ATP luminescence, 48-72 h; active compounds read low
Summary of the method: as §2

KB-3-1 = experiment: as above; conditions: Five cell lines viability, CellTiter-Glo ATP luminescence, 48-72 h, active compounds read low
Summary of the method: as §2

NIH3T3 [1] = experiment: as above; conditions: Five cell lines viability, CellTiter-Glo ATP luminescence, 48-72 h; active compounds read low
Summary of the method: as §2

HEK293T = experiment: qHTS assay to identify novel small-molecules to repurpose for Merkel cell carcinoma treatment (AID 1296009); conditions: MCC and control cell lines, CellTiter-Glo viability, 72 h; at 44.8 µM (top of the series) unless noted
Summary of the method: (§3)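 72 hr, 37 degree celsius; NPC 8-pt / MIPE 11-pt dose response; compound pinned in DMSO; CellTiter-Glo, 10 min RT, luminescence; normalized to no-cell and DMSO controls.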

MCC-13 = experiment: as above; conditions: MCC and control cell lines, CellTiter-Glo viability, 72 h; series mostly up to 46 µM
Summary of the method: as §3

MCC-26 = experiment: as above; conditions: MCC and control cell lines, CellTiter-Glo viability, 72 h; series mostly up to 46 µM
Summary of the method: as §3

MKL-1 = experiment: as above; conditions: MCC and control cell lines, CellTiter-Glo viability, 72 h; series mostly up to 46 µM
Summary of the method: as §3

MKL-2 = experiment: as above; conditions: MCC and control cell lines, CellTiter-Glo viability, 72 h; series mostly up to 46 µM
Summary of the method: as §3

UISO = experiment: as above; conditions: MCC and control cell lines, CellTiter-Glo viability, 72 h; series mostly up to 46 µM
Summary of the method: as §3

NIH3T3 [2] = experiment: as above; conditions: MCC and control cell lines, CellTiter-Glo viability, 72 h; at 44.8 µM (top of the series) unless noted
Summary of the method: as §3
Also: nearly all actives have a fitted effect of over 60% in size.

C[C@@H]1O[C@@H](OC[C@H]2O[C@@H](Oc3c(-c4ccc(O)c(O)c4)oc4cc(O)cc(O)c4c3=O)[C@H](O)[C@@H](O)[C@@H]2O)[C@H](O)[C@H](O)[C@H]1O
inactive: Potency (PC26) | Potency (PC49) | Potency (SC27B) | Potency (TAB109) | Potency (TAB113) | Potency (TAB165) | Potency (W2) | max response (CRL-7250) -4.29% | outcome (HEK293) | max response (HaCat) 2.78% | max response (KB-3-1) 16.6% | max response (NIH3T3 [1]) -8.53% | outcome (HEK293T) | outcome (MCC-13) | outcome (MCC-26) | outcome (MKL-1) | outcome (MKL-2) | outcome (UISO)

C[N+](C)(C)CC[N+]1(C)Cc2c(Cl)c(Cl)c(Cl)c(Cl)c2C1
inactive: Potency (PC26) | Potency (PC49) | Potency (SC27B) | Potency (TAB109) | Potency (TAB113) | Potency (TAB165) | Potency (W2) | max response (CRL-7250) -7.06% | outcome (HEK293) | max response (HaCat) -6.5% | max response (KB-3-1) 9.08% | max response (NIH3T3 [1]) 3.9% | outcome (HEK293T) | outcome (MCC-13) | outcome (MCC-26) | outcome (MKL-1) | outcome (MKL-2) | outcome (UISO)

O=C(O)C(S)C(S)C(=O)O (stereo not drawn)
inactive: max response (CRL-7250) -6.2% | max response (HEK293) -7.93% | max response (HaCat) 3.59% | max response (KB-3-1) -23% | outcome (NIH3T3 [1]) | outcome (MCC-13) | outcome (MCC-26) | outcome (MKL-1) | outcome (MKL-2) | outcome (NIH3T3 [2]) | outcome (UISO)

C[C@@H](N)C(=O)O
inactive: Potency (PC26) | Potency (PC49) | Potency (SC27B) | Potency (TAB109) | Potency (TAB113) | Potency (TAB165) | Potency (W2) | max response (CRL-7250) 0.494% | outcome (HEK293) | max response (HaCat) -6.96% | max response (KB-3-1) -23.1% | max response (NIH3T3 [1]) -0.0264% | outcome (HEK293T) | outcome (MCC-13) | outcome (MCC-26) | outcome (MKL-1) | outcome (MKL-2) | outcome (UISO)

COc1ccc(O)cc1
inactive: Potency (PC26) | Potency (PC49) | Potency (SC27B) | Potency (TAB109) | Potency (TAB113) | Potency (TAB165) | Potency (W2) | max response (CRL-7250) -3.8% | outcome (HEK293) | max response (HaCat) -9.9% | max response (KB-3-1) -0.988% | max response (NIH3T3 [1]) -13.1% | outcome (HEK293T) | outcome (MCC-13) | outcome (MCC-26) | outcome (MKL-1) | outcome (UISO)

CCCCCCCCCCCCCCCCN
inactive: Potency (PC26) | Potency (PC49) | Potency (SC27B) | Potency (TAB109) | Potency (TAB165) | Potency (W2) | max response (CRL-7250) -3.5% | outcome (HEK293) | max response (HaCat) -13.8% | max response (KB-3-1) 5.46% | max response (NIH3T3 [1]) -1.53% | outcome (HEK293T) | outcome (MCC-13) | outcome (MCC-26) | outcome (MKL-1) | outcome (MKL-2) | outcome (UISO)

Cc1ccccc1N=Nc1ccc(N=Nc2c(O)ccc3ccccc23)c(C)c1
inactive: Potency (PC26) | Potency (PC49) | Potency (SC27B) | Potency (TAB109) | Potency (TAB113) | Potency (TAB165) | Potency (W2) | max response (CRL-7250) -16.7% | outcome (HEK293) | max response (HaCat) 0.728% | max response (KB-3-1) 9.66% | max response (NIH3T3 [1]) 0.522% | outcome (HEK293T) | outcome (MCC-13) | outcome (MCC-26) | outcome (MKL-1) | outcome (MKL-2)

O=C(O)c1ccccc1C(=O)Nc1ccc(S(=O)(=O)Nc2nccs2)cc1
inactive: Potency (PC26) | Potency (PC49) | Potency (SC27B) | Potency (TAB109) | Potency (TAB113) | Potency (TAB165) | Potency (W2) | max response (CRL-7250) -2.05% | outcome (HEK293) | max response (HaCat) -2.6% | max response (KB-3-1) 5.93% | max response (NIH3T3 [1]) -7.95% | outcome (HEK293T) | outcome (MCC-13) | outcome (MKL-1) | outcome (MKL-2) | outcome (UISO)

CC(C)C[C@@H](N)C(=O)O
inactive: Potency (PC26) | Potency (PC49) | Potency (SC27B) | Potency (TAB109) | Potency (TAB113) | Potency (TAB165) | Potency (W2) | max response (CRL-7250) -5.17% | outcome (HEK293) | max response (HaCat) 4.82% | max response (KB-3-1) 12.7% | max response (NIH3T3 [1]) 4.91% | outcome (HEK293T) inactive [at 17.4 µM] | outcome (MCC-13) | outcome (MCC-26) | outcome (MKL-1) | outcome (MKL-2) | outcome (UISO)

C=CCN1C[C@H](C(=O)N(CCCN(C)C)C(=O)NCC)C[C@@H]2c3cccc4[nH]cc(c34)C[C@H]21
inactive: outcome (CRL-7250) | max response (HEK293) 1.65% | max response (HaCat) -1.25% | max response (KB-3-1) 6.36% | outcome (NIH3T3 [1]) | outcome (MCC-13) | outcome (MCC-26) | outcome (MKL-1) | outcome (MKL-2) | outcome (NIH3T3 [2]) | outcome (UISO)

CCCCCCCCCCC(CO)CCCCCCCC (stereo not drawn)
inactive: Potency (PC26) | Potency (PC49) | Potency (SC27B) | Potency (TAB109) | Potency (TAB113) | Potency (TAB165) | max response (CRL-7250) -6.12% | outcome (HEK293) | max response (HaCat) -2.15% | max response (KB-3-1) 12.2% | max response (NIH3T3 [1]) 1.86% | outcome (HEK293T) | outcome (MCC-13) | outcome (MCC-26) | outcome (MKL-1) | outcome (MKL-2) | outcome (UISO)

CNCc1ccccc1
inactive: Potency (PC26) | Potency (PC49) | Potency (SC27B) | Potency (TAB109) | Potency (TAB113) | Potency (TAB165) | Potency (W2) | max response (CRL-7250) 4.71% | outcome (HEK293) | max response (HaCat) -18.5% | max response (KB-3-1) -4.93% | max response (NIH3T3 [1]) 1.15% | outcome (HEK293T) | outcome (MCC-13) | outcome (MKL-1) | outcome (MKL-2) | outcome (UISO)

O=C1CC[C@@H](C(=O)O)N1
inactive: Potency (PC26) | Potency (PC49) | Potency (SC27B) | Potency (TAB109) | Potency (TAB113) | Potency (TAB165) | max response (CRL-7250) 1.58% | outcome (HEK293) | max response (HaCat) 4.13% | max response (KB-3-1) 18.1% | max response (NIH3T3 [1]) 0.792% | outcome (HEK293T) | outcome (MCC-13) | outcome (MCC-26) | outcome (MKL-1) | outcome (MKL-2) | outcome (UISO)
